LASV entry inh: blocks Lassa virus binding to or entry into cells; Lassa virus pseudotype entry inhibition, cell reporter; Potency, µM (highest dose often 37.9 µM), for the others: at the top dose activity change, negative = inhibition, usual class: inhibitors; 300,000 tested, 1.2% active; AID 540256; calls by dose curve; tested in HEK293 cells; also: potency is read from the fitted curve at half-maximal effect; nearly all actives have a fitted effect of over 50% in size
Marburg entry inh: Marburg virus entry inhibition; Potency, µM (titrated, usually from 37.8 µM), for the others: at the top dose activity change, negative = inhibition, actives largely listed as inhibitors; 300,000 tested, 1.8% active; Marburg virus pseudotyped entry inhibition, cell reporter; calls by dose curve; tested in HEK293 cells; also: potency is read from the fitted curve at half-maximal effect
HCMV inh: human cytomegalovirus inhibition; 410,000 tested, 4.5% active; AID 1259415; activity change, negative = inhibition, % at 57.5 µM; HFF cells, HCMV-luciferase reporter, 72 h; hits give low values; in the data active = activity change below about -60%; inconclusive = no clear call, values can overlap the other calls; inactive = above about -39%
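Screen run at 2 compound doses on HFFs infected with reporter HCMV, MOI 1 PFU/cell. Luciferase activity from cell lysates at 72 h post infection gave inhibition relative to buffer-only and Salinomycin wells.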
FMDV inh: blocks foot and mouth disease virus; FMDV antiviral cell-based qHTS; Potency, µM (series often up to 57.9 µM), without a hit: top-dose activity change, negative = inhibition, most hits filed as inhibitors; 410,000 tested, 1.2% active; AID 1159524; calls by dose curve; tested in HEK293T cells; also: read-out not given here; potency is read from the fitted curve at half-maximal effect; nearly all actives have a fitted effect of over 45% in size
Starred values were filed as active, the others as inactive; [ ] = remark or other dose. An excerpt weighted towards active compounds, which were near 6.2% of everything screened. % is scaled to controls: 0 for no effect and ±100 for the full control effect.

Screening CCn1c(SCC(=O)N/N=C/c2ccc(OC)c(OC)c2)nc2ccccc21 returned LASV entry inh -14%, Marburg entry inh -16%, HCMV inh 11 and FMDV inh 0%.
`Cc1cnc(C)c(-c2cccc3c2OC(CNC(=O)/C=C/c2ccc(F)c(F)c2)C3)n1` (stereo not given) gave FMDV inh -16%.
Screening CCc1ccc(NC(=O)CN2C(=O)C(=O)c3ccccc32)cc1 returned LASV entry inh 0%[46.1 µM], Marburg entry inh inconclusive, HCMV inh 42 and FMDV inh 27%.
Cc1oc(-c2ccc3c(c2)OCCO3)cc1C(=O)O was read as LASV entry inh 1.1µM*, Marburg entry inh inconclusive, HCMV inh -63* and FMDV inh 2.2µM*.
For COC(=O)c1[nH]c2ccccc2c1NC(=O)CN1CCN(C/C=C/c2ccccc2)CC1 the results were LASV entry inh inconclusive, Marburg entry inh 18µM* and HCMV inh -61*.
COC(=O)c1cc2c(c3c4ccccc4n(S(=O)(=O)c4ccc(OC)cc4)c13)C(=O)N(Cc1ccc(C(F)(F)F)cc1)C2 was read as HCMV inh 74.
`Cc1ccsc1C(=O)NN=C1CCCCCC1` gave HCMV inh -99* and FMDV inh 35%.
CC(C)NC(=O)c1cnc(N2CCN(c3ccccn3)CC2)c2ccccc12 was read as LASV entry inh inconclusive, Marburg entry inh inconclusive, HCMV inh -2 and FMDV inh inconclusive.
Screening C[C@@H]1CNC(=O)c2c(C(=O)Nc3ccc(CNC(=O)OC(C)(C)C)cc3)ncn21 returned HCMV inh -66* and FMDV inh inconclusive.
For CNC(=O)C1CC(=O)N(CCc2ccc(C)cc2)C1 (stereo not given) the results were LASV entry inh 5%[46.1 µM], Marburg entry inh inconclusive, HCMV inh -69* and FMDV inh 14%.
COCCNc1nc(-c2ccc(OC)cc2C)c2sc(-c3ccccc3)cc2n1 was read as HCMV inh 5 and FMDV inh -24%.
For C[C@@H]1CN([C@@H](C)CO)C(=O)CCCn2cc(nn2)CO[C@H]1CN(C)C(=O)NC1CCCCC1 the results were HCMV inh -13.
For COc1ccccc1-c1nc2cc(C(=O)NC[C@H]3CCc4ccccc4O3)cc(NC(C)=O)c2n1C the results were FMDV inh -4%.
For COC(=O)c1cc(=O)n(CCc2ccc(OC)c(OC)c2)c(=Nc2ccc(F)c(Cl)c2)s1 the results were Marburg entry inh -2%, HCMV inh -12 and FMDV inh 28µM*.
Screening C/C(=N/NC(=O)c1cccs1)c1ccc(NC(=O)COc2ccc(Cl)cc2)cc1 returned LASV entry inh 10µM*, Marburg entry inh inconclusive, HCMV inh -14 and FMDV inh -4%.
For CC(C)c1ccc(N2C(=O)N(Cc3ccccc3Cl)c3ccccc3S2(=O)=O)cc1 the results were LASV entry inh -18%[46.1 µM], HCMV inh -22 and FMDV inh 0%.
For CCCCC[C@H](O)/C=C/[C@H]1CCC(=O)[C@@H]1CCCCCCC(=O)N1CCCCC1CO (stereo not given in full) the results were LASV entry inh inconclusive, Marburg entry inh inconclusive, HCMV inh -74* and FMDV inh inconclusive.
Screening O=C1NC(=O)N(c2ccc3c(c2)OCO3)C(=O)/C1=C\c1ccc(N2CCCCC2)o1 returned LASV entry inh -10%, Marburg entry inh -14%, HCMV inh -66* and FMDV inh -14%.
`CCOc1ccc(NC(=O)c2cnn(-c3ccc(C)c(Cl)c3)c2C2CCNCC2)cc1` gave LASV entry inh 3%[46.1 µM], HCMV inh -40 and FMDV inh -4%.
`C#CC(=O)N(c1ccc(OC)c(OC)c1)C(C(=O)NC1CCCC1)c1cccs1` (stereo not given) gave LASV entry inh 7.9µM*, Marburg entry inh 3.5µM*, HCMV inh -99* and FMDV inh inconclusive.
`COc1ccc(C2C=C(C34CC5CC(CC(C5)C3)C4)NC(=S)N2)cc1` (stereo not given) gave LASV entry inh inconclusive, Marburg entry inh 15µM*, HCMV inh -22 and FMDV inh -17%.
CCc1nc(Nc2ccncc2)c2oc3ccccc3c2n1 was read as LASV entry inh -13%, Marburg entry inh inconclusive, HCMV inh -105* and FMDV inh -21%.
`CCCOc1cccc(-c2cc(C(=O)N/N=C/c3ccccn3)c3ccccc3n2)c1` gave LASV entry inh inconclusive, Marburg entry inh inconclusive, HCMV inh -113* and FMDV inh -25%.
Screening Cc1ccc(CNC(=O)c2oc3c(c2C)-c2nn(Cc4ccc(Cl)cc4)cc2CC3)cc1 returned LASV entry inh 2%[46.1 µM], HCMV inh 72 and FMDV inh -27%.
`CCC(=O)NC(c1ccccc1Cl)c1c(O)ccc2ccccc12` (stereo not given) gave LASV entry inh -14%, Marburg entry inh inconclusive, HCMV inh inconclusive and FMDV inh 0%.
`C[C@@H]1[C@@H](c2ccccc2)c2cc3ccccc3nc2-c2nc3ccccc3cc2[C@H]1C(=O)N1CCCC1` gave LASV entry inh inconclusive and Marburg entry inh 25%[14.2 µM].
Screening Fc1ccc([C@@H]2CCNC[C@H]2COc2ccc3c(c2)OCO3)cc1 returned LASV entry inh inconclusive, Marburg entry inh 16µM*, HCMV inh inconclusive and FMDV inh inconclusive.
`Nc1ncnc2c1nc(Br)n2C1O[C@H]2COP(=O)(O)O[C@@H]2C1O` (stereo not given in full) gave Marburg entry inh 3.2µM*.
Screening C=C1CC[C@@H]2[C@](C)(CO)[C@H](O)CC[C@@]2(C)[C@@H]1C/C=C1/C(=O)OCC1O (stereo not given in full) returned HCMV inh -77* and FMDV inh inconclusive.
For O=C(CSc1nnc(NC(=O)C2CC2)s1)Nc1ccccc1Cl the results were Marburg entry inh inconclusive, HCMV inh -63* and FMDV inh 21%.
For Cc1ccc(C)c(OCCn2c(-c3ccc(Cl)cc3)nc3ccccc3c2=O)c1C the results were LASV entry inh 0%[46.1 µM], Marburg entry inh -2%[46.1 µM], HCMV inh 37 and FMDV inh -7%.
For CCOc1cc(/C=N/NC(=O)Cc2ccc(C(F)(F)F)cc2[N+](=O)[O-])ccc1O the results were LASV entry inh -2%, Marburg entry inh 2%, HCMV inh -61* and FMDV inh -11%.
Screening Cc1cc(Oc2cccc3c2S(=O)(=O)N([C@H](C)c2ccccc2)C[C@@H](COCc2ccccc2)O3)cc(C)c1C returned HCMV inh -93*.
`COc1cccc2c1C(=O)c1c(O)c3c(c(O)c1C2=O)C[C@@](O)(C(=O)CO)C[C@@H]3O[C@@H]1C[C@H](N)[C@H](O)[C@H](C)O1` gave FMDV inh -18%.
FC(F)Oc1ccc(/C=N/n2c(Cc3ccc(Br)cc3)n[nH]c2=S)cc1 was read as LASV entry inh 5µM*, Marburg entry inh -2%[46.1 µM], HCMV inh -28 and FMDV inh -20%.
For COc1ccc(-c2cc(=O)oc3cc(OC(C)C(=O)NC4CC4)ccc23)cc1 (stereo not given) the results were HCMV inh 14 and FMDV inh -11%.

Source: PubChem BioAssay
